Compound activity from PubChem BioAssay.
A selection: hits, their analogues and other compounds. The true share with any hit is near 2.9%.
SNCA viab count: counter-screen for SNCA expression inhibitors: cell viability. actives 0.12% (n = 150,000). Potency, µM (titrated, usually from 57.1 µM), actives largely listed as cytotoxic. AID 1671193. HEK-293-SNCA-luc viability, GF-AFC fluorescence, 24 h; also: nearly all actives have a fitted effect of over 30% in size
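Cytotoxicity counterscreen: after 24 h compound treatment of genome-edited SNCA-luciferase HEK-293 cells, live-cell protease substrate GF-AFC read by fluorescence after 30 min; activity scaled between DMSO (0%) and medium-only (-100%), curves Hill-fitted.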
IP6K1 inhibitor: inhibitors of human IP6K1; Q92551; actives 0.81% (n = 140,000); IP6K1 kinase, ADP-Glo luminescence, 2 h; stronger effect = lower value; activity change, % (series mostly up to about 58 µM); in the data active = activity change below about -25%
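ADP-Glo luminescence measures ADP made by human IP6K1 during a 2 h RT reaction with ATP/IP6 (mix at 1.3 mM/130 uM); top library doses 57.5 and 19.1 uM final.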
KDM5B inhibitor: KDM5B demethylase inhibition; Q9UGL1; actives 2.6% (n = 220,000); Potency, µM (top dose mostly 57.7 µM), hits mostly inhibitors; KDM5B demethylase, FDH-coupled NADH fluorescence (FDH is formaldehyde dehydrogenase); also: nearly all actives have a fitted effect of over 70% in size
Target sequence (Q9UGL1 whole entry, looked up): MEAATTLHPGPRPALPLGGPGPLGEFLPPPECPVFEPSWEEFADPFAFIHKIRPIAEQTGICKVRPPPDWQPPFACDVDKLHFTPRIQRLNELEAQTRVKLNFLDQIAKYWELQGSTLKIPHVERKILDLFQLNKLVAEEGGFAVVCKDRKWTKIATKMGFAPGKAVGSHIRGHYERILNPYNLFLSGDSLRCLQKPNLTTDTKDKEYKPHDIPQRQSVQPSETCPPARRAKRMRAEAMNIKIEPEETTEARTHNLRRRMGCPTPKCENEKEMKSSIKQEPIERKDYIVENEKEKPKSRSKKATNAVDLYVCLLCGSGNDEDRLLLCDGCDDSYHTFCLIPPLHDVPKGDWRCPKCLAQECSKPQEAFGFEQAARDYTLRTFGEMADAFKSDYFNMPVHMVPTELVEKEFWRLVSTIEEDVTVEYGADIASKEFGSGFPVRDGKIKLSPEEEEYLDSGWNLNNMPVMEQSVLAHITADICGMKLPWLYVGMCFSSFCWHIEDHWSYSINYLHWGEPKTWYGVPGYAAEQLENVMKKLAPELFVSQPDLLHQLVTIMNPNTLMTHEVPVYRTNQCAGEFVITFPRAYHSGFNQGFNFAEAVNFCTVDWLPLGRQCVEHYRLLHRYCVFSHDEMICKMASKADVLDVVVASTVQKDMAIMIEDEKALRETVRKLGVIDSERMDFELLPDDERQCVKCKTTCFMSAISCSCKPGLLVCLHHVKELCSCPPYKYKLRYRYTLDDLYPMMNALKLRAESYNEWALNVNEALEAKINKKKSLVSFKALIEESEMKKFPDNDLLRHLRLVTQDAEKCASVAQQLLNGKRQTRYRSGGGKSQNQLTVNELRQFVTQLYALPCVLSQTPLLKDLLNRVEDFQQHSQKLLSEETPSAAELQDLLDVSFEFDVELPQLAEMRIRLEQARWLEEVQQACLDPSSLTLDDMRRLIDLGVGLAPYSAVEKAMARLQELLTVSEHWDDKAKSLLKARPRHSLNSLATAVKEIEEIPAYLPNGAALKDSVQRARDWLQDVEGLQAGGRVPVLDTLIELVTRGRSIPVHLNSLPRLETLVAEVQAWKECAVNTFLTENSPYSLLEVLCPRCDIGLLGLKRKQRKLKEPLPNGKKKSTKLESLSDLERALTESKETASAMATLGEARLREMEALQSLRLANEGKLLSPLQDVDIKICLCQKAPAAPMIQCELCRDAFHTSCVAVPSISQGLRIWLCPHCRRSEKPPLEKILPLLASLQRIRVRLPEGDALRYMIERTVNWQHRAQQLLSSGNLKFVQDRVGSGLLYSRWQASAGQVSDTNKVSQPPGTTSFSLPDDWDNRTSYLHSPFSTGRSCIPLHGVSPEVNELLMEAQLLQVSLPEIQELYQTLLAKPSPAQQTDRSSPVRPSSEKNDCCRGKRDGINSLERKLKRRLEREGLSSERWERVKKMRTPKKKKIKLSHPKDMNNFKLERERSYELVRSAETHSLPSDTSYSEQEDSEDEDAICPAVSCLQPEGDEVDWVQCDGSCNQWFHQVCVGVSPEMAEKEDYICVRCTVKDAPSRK
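Inhibition is measured as reduced NADH fluorescence generation from FDH coupling to formaldehyde release. Truncated KDM5BΔAP at 200 nM final acts on H3K4me3 peptide (12.5 µM in substrate mix) in pH 7.5 HEPES buffer with Tween-20, 30 min, room temperature.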
SNCA expr inhib: reduces expression of the alpha-synuclein gene; actives 0.17% (n = 140,000); Potency, µM (top dose mostly 57.2 µM), most hits filed as inhibitors; HEK-293 SNCA-luciferase knock-in, luminescence, 24 h; also: nearly all actives have a fitted effect of over 45% in size
IP6K1 conf: confirmation of human IP6K1 inhibitors. AID 1645852. recombinant IP6K1 kinase, ADP-Glo luminescence, 2 h. Potency, µM (series often up to 49 µM), usual class: inhibitors. shares compounds with IP6K1 inhibitor. actives 13% (n = 1,200); also: nearly all actives have a fitted effect of over 65% in size
Of the large screens only hits and unclear results are named; the others gave an inactive call (follow-up assays come after a bar, where shown). Unless noted, calls follow the shape of the dose curve; as a rule, active = well fitted curve in the direction sought with a large enough effect; inconclusive = small, poorly fitted or top-dose-only effect, or another doubt; inactive = no such curve, though single readings can be large; an effect the other way counts as inactive or inconclusive.

Cc1ccc([N+](=O)[O-])cc1S(=O)(=O)N(C)/N=C/c1cnc2ccc(Br)cn12	SNCA viab count inconclusive, IP6K1 inhibitor -25 (no result: KDM5B inhibitor, SNCA expr inhib) | IP6K1 conf inconclusive
CC(=O)Oc1cccc(O)c1	none (no result: KDM5B inhibitor)
O=C([C@H]1CCC[C@H](O)C1)N1CCN(c2ccnc3nncn23)CC1	KDM5B inhibitor inconclusive
Cc1c(-c2ccccc2)[nH]c2c(CNC(=O)c3ccc(=O)n(C)n3)cc(Cl)cc12	SNCA viab count inconclusive
COc1cccc(C(=O)N2CC(=O)Nc3ccc(C)cc3C2c2ccc(F)cc2)c1OC (centres undefined)	IP6K1 inhibitor -25 | IP6K1 conf inactive
CN(C)c1ccc(Nc2nc(N)n(C(=O)c3c(F)cccc3F)n2)cc1	IP6K1 inhibitor -51.0 (no result: KDM5B inhibitor) | IP6K1 conf 10.3µM
COC(=O)[C@@H]1Cc2c([nH]c3ccccc23)[C@H]2C[C@@H](NCCO)C[C@@H](c3ccc(F)cc3)N21	KDM5B inhibitor inconclusive
O=C(Nc1ncc(Cc2cccc(Cl)c2)s1)C1CCCCC1	none (no result: SNCA viab count, IP6K1 inhibitor, SNCA expr inhib)
CCOc1ccc(C(=O)c2oc3ccccc3c2NC(=O)c2cc(-c3ccc(Cl)cc3)on2)cc1	none
O=C(O)CCn1cnc2onc(-c3ccccc3Cl)c2c1=O	IP6K1 inhibitor -41.9, KDM5B inhibitor inconclusive | IP6K1 conf inactive
CCCNC(=O)N(C1CCOCC1)C1CCN(C(=O)c2ccc3ncccc3c2)CC1	none
COc1ccc(OC)c([C@@H]2Nc3ccc(C(=O)O)cc3[C@@H]3C=CC[C@@H]32)c1	IP6K1 inhibitor -27.4, KDM5B inhibitor inconclusive | IP6K1 conf inconclusive
